Test results reported in PubChem BioAssay (Tox21).
Results filed as inconclusive are left out. A call without a number means that no potency is given here. Values without a mark were called inactive. Calls of active or inactive are those of the source. Calls follow the shape of the dose curve; as a rule, active = well fitted activation curve with a large enough effect in the repeat runs; inconclusive = weak or mixed curves; inactive = no such curve, though single readings can be large or run the other way.

biological target: Nuclear receptor subfamily 1 group I member 3 (Homo sapiens) (UniProt Q14994); assay: qHTS assay to identify small molecule agonists of the constitutive androstane receptor (CAR) signaling pathway (AID 1224839); conditions: HepG2 hCAR CYP2B6-luciferase, agonist mode, 24 h; series mostly up to 92.4 µM; also: nearly all actives have a fitted effect of over 15% in size;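 as to activation: HepG2 cells stably carrying human CAR and a CYP2B6 luciferase reporter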
From the text: National Center for Advancing Translational Sciences [NCATS] NIH Chemical Genomics Center [NCGC] U.S. Environmental Protection Agency [EPA] National Institutes of Environmental Health Sciences [NIEHS] National Toxicology Program [NTP] Assay overview: The constitutive androstane receptor (CAR) is a nuclear receptor which regulates multiple drug metabolizing enzymes (DMEs) and transporters. Activating CAR will generally increase the transcription and subsequent translation of CYP2B6 and CYP3A4. These two DMEs represent about 50% of the drug metabolizing potential in the body. […] Recently, there have also been studies performed indicating CARs role in energy metabolism and cancer therapy. Therefore, inducing CARs activity could have a potential effect on diabetes and cancer. Identifying environmental toxins and compounds which modulate CAR, through the use of the Tox21 10K compound collection, will be an important step in determining the toxicity and potential therapeutic effects these factors will have on the human body.
Assay Protocol Summary: A double-stable (hCAR and CYP2B6-2.2kb) transfected cell line, derived from human hepatoma (HepG2) cells, was utilized for the duration of the quantitative high-throughput screens. The HepG2-CYP2B6-hCAR cells suspended in DMEM culture medium supplemented with 10% FBS, 5 ug/mL blasticidin, 0.5 mg/mL geneticin, 100 U/mL penicillin and 100 ug/mL streptomycin were dispensed at 2500 cells/4 uL/well in 1536-well white solid bottom plates using a Multidrop Combi. After the assay plates were incubated at 37 C/5% CO2 for 4 hrs, 23 nL of compounds at 15 concentrations (from 5-48 columns) or positive control (from 1 to 4 columns) were transferred to the assay plates using a Pintool station. One uL of PK11195, was added using a Flying Reagent Dispenser to generate a final concentration of 0.75 uM PK11195 inside each well. After a 24 hr incubation period at 37 C/5% CO2, four uL of ONE-Glo reagent was added into the assay plates using a Flying Reagent Dispenser. After a 30 min incubation period at room temperature, the luminescence intensity in the assay plates was measured using a ViewLux plate reader.
Potency is read from the fitted curve at half-maximal effect.

Chain of Nuclear receptor subfamily 1 group I member 3 (Homo sapiens) (Q14994 whole entry, looked up): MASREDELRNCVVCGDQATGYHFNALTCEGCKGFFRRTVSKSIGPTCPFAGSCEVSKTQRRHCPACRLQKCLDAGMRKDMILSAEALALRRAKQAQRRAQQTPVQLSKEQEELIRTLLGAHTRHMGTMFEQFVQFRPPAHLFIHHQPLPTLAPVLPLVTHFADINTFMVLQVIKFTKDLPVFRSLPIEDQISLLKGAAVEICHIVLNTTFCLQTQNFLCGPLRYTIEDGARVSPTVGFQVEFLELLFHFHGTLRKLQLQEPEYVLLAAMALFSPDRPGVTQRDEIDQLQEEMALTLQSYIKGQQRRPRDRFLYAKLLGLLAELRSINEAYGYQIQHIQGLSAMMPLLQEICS

| Compound | Potency | activation |
| --- | --- | --- |
| Cc1ccccc1C(=O)Nc1ccc(C(=O)N2CCCC(O)c3cc(Cl)ccc32)c(C)c1 (stereo not given) | inactive | – |
| Cc1cccc(C)c1NC(=O)CN1CCCCCC1 | inactive | – |
| COC(=O)c1ccc(OC)cc1 | inactive | – |
| CN1[C@@H]2CC[C@H]1CC(OC(=O)c1c[nH]c3ccccc13)C2 (stereo not given in full) | inactive | – |
| Cc1c(C(=O)NCCO)[n+](=O)c2ccccc2n1[O-] | inactive | – |
| CC(=O)Nc1ccc(C)c(Cl)c1 | inactive | – |
| O=C(O)c1cccc(Cl)c1Cl | inactive | – |
| Cc1cn([C@@H]2O[C@H](CO)[C@@H](O)[C@@H]2F)c(=O)[nH]c1=O | inactive | – |
| CC(C)Nc1nc(N)nc(Cl)n1 | inactive | – |
| CC(C)CCCCCCc1ccc(OCCOCCO)cc1 | inactive | – |
| O=C1CCCc2ccccc21 | inactive | – |
| CCCCCCCOC(=O)CCC | inactive | – |
| Cc1cc2c(s1)Nc1ccccc1N=C2N1CCN(C)CC1 | inactive | – |
| c1ccc(CN(CC2=NCCN2)c2ccccc2)cc1 | inactive | – |
| C=O | inactive | – |
| CC(C)(CO)[C@@H](O)C(=O)NCCC(=O)O | inactive | – |
| NS(=O)(=O)c1cc(-c2nn[nH]n2)c(NCc2cccs2)cc1Cl | inactive | – |
| CCCOc1ccc2c(c1)CC[C@@H]1[C@@H]2CC[C@]2(C)C(OC)CC[C@@H]12 (stereo not given in full) | inactive | – |
| O=C1CCN(c2ccccc2)N1 | inactive | – |
| C[C@@H]1CN(c2c(F)c(F)c3c(=O)c(C(=O)O)cn(C4CC4)c3c2F)C[C@H](C)N1 | – | 0.519% [at 19 µM] |

| Compound | Potency | activation |
| --- | --- | --- |
| Cc1ncc(CO)c(CN)c1O | inactive | – |
| ClC(Cl)Cl | inactive | – |
| CCCCC(CC)COC(=O)COc1cc(Cl)c(Cl)cc1Cl (stereo not given) | inactive | – |
| CCN(O)CC | inactive | – |
| C=CCc1cc(OC)c(O)c(C(=O)NCCO)c1 | inactive | – |
| CCCCNC(=S)NCCCC | inactive | – |
| FC(F)(F)c1ccccc1 | inactive | – |
| CCCCCCn1c(=O)c2c(ncn2C)n(C)c1=O | inactive | – |
| Oc1ccccc1C=NCc1ccccc1 | inactive | – |
| Cc1cc2nc(N)sc2cc1C | 2.19 µM (active) | – |
| CCOC(=O)CS | inactive | – |
| Nc1cccc(S(=O)(=O)O)c1 | inactive | – |
| O=Cc1ccc(O)c(O)c1O | inactive | – |
| O=c1[nH]c(=O)n([C@H]2C[C@H](O)[C@@H](CO)O2)cc1C(F)(F)F | inactive | – |
| CC(C)NC[C@@H](O)COc1cccc2ccccc12 | inactive | – |
| COc1ccc2nc(NC(=O)Nc3ccccc3)sc2c1 | 10.6 µM (active) | – |
| CC(C)(C)C1CCCCC1=O (stereo not given) | inactive | – |
| O=C(O)c1ccccc1Nc1cc(Cl)ccc1C(=O)O | – | -3.13% [at 19 µM] |
| CN(C)C(=O)NC1(c2ccccc2)CCN(CCC[C@]2(c3ccc(Cl)c(Cl)c3)CCCN(C(=O)c3ccccc3)C2)CC1 | – | -6.21% [at 19 µM] |
| C[C@@H](N)C(=O)O | inactive | – |
